What is called AC50 is the concentration giving half of the maximal activity seen.

“And” between values parts separate entries of the source, which are not always exact repeats. Equal values may be shown once. The source holds several records for some structures; these can differ, active in one and inactive in another. The source made the active and inactive calls. The calls were made as follows: active = hit-call score of the fitted dose curve at least 0.9, where 1 is the maximum; inactive = score below 0.9.

32 compounds from PubChem BioAssay (EPA / NIEHS) can be followed below.

Read-out in this assay: Interferon-inducible T-cell alpha chemoattractant (ITAC), CXCL11 (gene 6373)
Put plainly: BSK_hDFCGF_ITAC: BioMAP Diversity Plus: hDFCGF Assay for Interferon-inducible T-cell alpha chemoattractant (ITAC) Biomarker Activity (AID 2284251). Particulars: primary human foreskin fibroblasts. As to the method: BSK_hDFCGF is a cell-based, multiplexed-readout assay that uses foreskin fibroblast, a human skin primary cell, with measurements taken at 24 hours after chemical dosing in a 96-well plate.BSK_hDFCGF_ITAC is an assay component measured in the BSK_hDFCGF assay. It measures I-TAC antibody related to regulation of gene expression using ELISA technology.Data from the assay component BSK_hDFCGF_ITAC was analyzed at the endpoint, BSK_hDFCGF_ITAC, in the positive analysis fitting direction relative to DMSO as the negative control and baseline of activity. Using a type of binding reporter, gain or loss-of-signal activity can be used to understand protein changes. To generalize the intended target to other relatable targets, this assay endpoint is annotated to the 'cytokine' intended target family, where the subfamily is 'chemotactic factor'.
The levels of cell surface (or secreted, indicated by the prefix "s") biomarker endpoints were measured by ELISA. Overt cytotoxicity to cells in confluent adherent cultures (all systems other than the BT system) was assessed by measuring total protein levels using sulforhodamine B (SRB) staining in parallel cultures at the time of biomarker measurements, indicated as SRB endpoints. For proliferation assays for adherent cell types, individual cell types are cultured at sub-confluence and relative cell numbers quantified by SRB staining at time points optimized for each system (48 h: 3C and CASM3C systems; 72 h: BT and HDF3CGF systems; 96 h: SAg system). SRB was performed by staining cells with 0.1% SRB after fixation with 10% TCA and reading wells at 560 nm.Viability and proliferation of PBMC (T cells) was quantified by Alamar Blue reduction for the SAg and BT systems. For PBMC viability (referred to as PBMC Cytotoxicity within the assay endpoint names), cells were plated (75,000/well in a 96-well plate) and then chemical samples added for 1 h before addition of activators, SEB and TSST-1 (20 ng/mL final concentration each). Cells were incubated for 90 h. Then, Alamar Blue (20 uL/well) (Invitrogen, Cat DAL1100) was added for 6 h, and the plates were read with a fluorescence microplate reader at 546/580 nm (excitation/emission). For PBMC proliferation, cells were plated and activated as above but incubated for only 16 h prior to addition of Alamar Blue. Plates were read after 6 h.
Regarding `C=CC(=O)OCC(F)(F)C(F)(F)C(F)(F)COC(=O)C=C`, the AC50 is 733 nM (active) and 1.58 µM (active). For `NC(=O)C(F)(F)C(F)(F)C(F)(F)F`, the result was inactive. Same read-out and setting: in the case of `CNS(=O)(=O)C(F)(F)C(F)(F)C(F)(F)C(F)(F)C(F)(F)C(F)(F)C(F)(F)C(F)(F)F` it was “inactive”; in that of `OCC(O)CC(F)(F)C(F)(F)C(F)(F)C(F)(F)C(F)(F)C(F)(F)C(F)(F)C(F)(F)F` (stereo not given), “inactive”. Turning to `FC(F)(F)C(F)(F)C(F)(F)C(F)(F)C(F)(F)C(F)(F)C(F)(F)CCI`, the AC50 was 3.33 µM (active) and the outcome was inactive. As to `CCOC(=O)CC(=O)C(F)(F)C(F)(F)F`, the outcome was inactive.

`O=C(O)CCC(F)(F)C(F)(F)C(F)(F)F`: the outcome was inactive. Same read-out and setting: in the case of `CO[Si](C)(CCC(F)(F)C(F)(F)C(F)(F)C(F)(F)C(F)(F)C(F)(F)F)OC` it was “inactive”; in that of `NC(=O)C(F)(F)C(F)(F)C(F)(F)C(F)(F)C(F)(F)C(F)(F)C(F)(F)F`, “inactive”. For the compound `FC(F)(F)C(F)(F)C(F)(F)CC1CO1` (stereo not given), the result was inactive and the half-maximal activity concentration (AC50) is 5.97 µM (active). Regarding `O=C(O)C(F)(F)OC(F)(F)C(F)(F)OC(F)(F)C(F)(F)OC(F)(F)F`, the outcome was inactive.

In the case of `COC(F)(C(F)F)C(F)(F)F` (stereo not given), the result was inactive. In the case of `O=S(=O)(O)CCC(F)(F)C(F)(F)C(F)(F)C(F)(F)F`, the AC50 was 0.931 µM (active) and the result was inactive.

Consider `O=C(O)C(F)(F)C(F)(F)C(F)(F)C(F)(F)C(F)(F)C(F)(F)C(F)F`, for which the result was inactive and the AC50 was 0.577 µM (active). For the compound `NCC(F)(F)C(F)(F)C(F)(F)C(F)(F)C(F)(F)C(F)(F)F`, the result was inactive. Still for that read-out and setting: in the case of `O=C(Cl)C(F)(F)C(F)(F)C(F)(F)C(F)(F)C(F)(F)C(F)(F)C(F)(F)F` it was “inactive”. The same measure, in the same setting: in the case of `O=C(O)C(F)(F)C(F)(F)C(F)(F)C(=O)O` it was “inactive”; in that of `NC(=O)C(F)(F)C(F)(F)C(F)(F)C(F)F`, “inactive”. Still for that read-out and setting: in the case of `OCCCCC(F)(F)C(F)(F)C(F)(F)C(F)(F)F` it was “inactive”; in that of `NC(=O)C(F)(F)C(F)(F)C(F)(F)C(F)(F)C(N)=O`, “inactive”.

For the compound `C=C(C)C(=O)OCC(F)(F)C(F)(F)C(F)(F)C(F)F`, the half-maximal activity concentration (AC50) is 7.82 µM (active) and the result was inactive. For the compound `FC(F)(F)C(F)(F)C(F)(F)C(F)(F)C(F)(F)C(F)(F)CC[Si](Cl)(Cl)Cl`, the result was inactive. On to `OCCCC(F)(F)C(F)(F)C(F)(F)C(F)(F)C(F)(F)C(F)(F)C(F)(F)C(F)(F)F`, for which the AC50 was 7.67 µM (active) and 5.74 µM (active). In the case of `O=S(=O)(O)CCC(F)(F)C(F)(F)C(F)(F)C(F)(F)C(F)(F)C(F)(F)C(F)(F)C(F)(F)F`, the AC50 is 30 µM (active) and the result was inactive. As for `CN(C(=O)C(F)(F)C(F)(F)C(F)(F)F)[Si](C)(C)C`, the outcome was inactive.

For `OCC(F)(F)C(F)(F)C(F)(F)C(F)(F)C(F)(F)C(F)(F)C(F)(F)C(F)(F)CO`, the half-maximal activity concentration (AC50) was 44.9 µM (active) and 43 µM (active). Turning to `OC(O)C(F)(F)C(F)(F)F`, the result was inactive.

Regarding `NC(O)(C(F)(F)F)C(F)(F)F`, the result was inactive. In the case of `O=S(=O)(OCC(F)(F)F)C(F)(F)C(F)(F)C(F)(F)C(F)(F)F`, the concentration at half-maximal activity (AC50) is 30 µM (active). The same measure, in the same setting: in the case of `CCN(CCO)S(=O)(=O)C(F)(F)C(F)(F)C(F)(F)C(F)(F)C(F)(F)C(F)(F)C(F)(F)C(F)(F)F` it was 34.8 µM (active) and 24.3 µM (active). With `C[Si](Cl)(Cl)CCC(F)(F)C(F)(F)C(F)(F)C(F)(F)C(F)(F)C(F)(F)F`, the result was inactive and the AC50 is 1.49 µM (active). For `OCC(F)(F)C(F)(F)C(F)(F)CO` the same measures were “inactive” and 9.21 µM (active).
